Results taken from the supplement of paper PMC3724861.
The sample as a whole holds a higher share of hits than the screen did. The true hit rate is not given.

Test system: T1, Caupolican (Caup) homeodomain DNA-binding domain
T1 sequence: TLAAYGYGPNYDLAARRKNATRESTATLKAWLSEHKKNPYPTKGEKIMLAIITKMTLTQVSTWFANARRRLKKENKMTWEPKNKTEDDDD
Assay: PBM E-score (8-mer, recovered from the published 9-mer minima) (E-score (dimensionless, -0.5 to 0.5)); Drosophila protein; higher = stronger relative binding preference, active = 0.31 or more
Summary of the method: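 An enrichment score, with higher meaning stronger, expresses relative binding preference for each short DNA word. The protein used was Caup's homeodomain DNA-binding domain (residues 214-303), produced by in vitro transcription and translation and tested at 100 nM on custom-designed protein binding microarrays. The 8-mer values were recovered from published 9-mer scores, each equal to the lower of its two constituent 8-mer scores.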

Sequence | PBM E-score
AGAACATG | 0.406 (active)
ATGAATCG | 0.0391 (inactive)
ACATGTGC | 0.351 (active)
AATTAGAC | 0.132 (inactive)
ACACGGTG | 0.307 (inactive)
AATAACAG | 0.241 (inactive)
GAATTATA | 0.109 (inactive)
AAATATGT | 0.335 (active)
AACGCCCG | -0.108 (inactive)
TCTGTTCA | 0.0822 (inactive)
AATGTTGG | 0.115 (inactive)
ATGTTCGG | 0.244 (inactive)
ACATAATC | 0.202 (inactive)
CTGCGTGA | -0.0361 (inactive)
AGGGCGTC | -0.192 (inactive)
AAACTACC | 0.168 (inactive)
ACCTCGCC | -0.212 (inactive)
CCAGAGAG | -0.172 (inactive)
TAAGTAAA | 0.0166 (inactive)
AGATCATC | 0.12 (inactive)
GACCTCTA | -0.142 (inactive)
CTTTGCGA | -0.0806 (inactive)
AACATGCT | 0.376 (active)
CGTTATTA | 0.116 (inactive)

Sequence | PBM E-score
GTCGATAA | 0.0563 (inactive)
ACAACACG | 0.387 (active)
AGTGTATC | 0.186 (inactive)
AGCGCAAG | -0.181 (inactive)
GACCGAGA | -0.103 (inactive)
TATGTAGA | 0.226 (inactive)
CCTCACAA | -0.0288 (inactive)
AGCACATC | 0.0585 (inactive)
ACAAAGGA | 0.131 (inactive)
AATGTTCG | 0.154 (inactive)
TGGTCAAA | 0.0685 (inactive)
AATAACAT | 0.348 (active)
ATGTATGA | 0.352 (active)
GCTTAAAA | -0.0795 (inactive)
AACATGTT | 0.45 (active)
CAATACAA | 0.261 (inactive)
CTTGTAGA | 0.248 (inactive)
ACGTAGCT | 0.0358 (inactive)
AACAACAT | 0.409 (active)
GCAAGTAA | 0.173 (inactive)
ATGTAATC | 0.348 (active)
ACTGTTCA | 0.0851 (inactive)
AATTACTA | 0.179 (inactive)
AGCTGGTG | -0.0997 (inactive)

Sequence | PBM E-score
AGCCCTTC | -0.22 (inactive)
CGATGTTA | 0.297 (inactive)
TACATGAA | 0.383 (active)
CGCCCCCA | -0.285 (inactive)
CGCAATAC | 0.0451 (inactive)
AACTTGTA | 0.364 (active)
ATGTACGG | 0.211 (inactive)
GAAAATCA | 0.141 (inactive)
TCGTGTCA | 0.328 (active)
CACGTGTA | 0.329 (active)
TATTGTCA | 0.225 (inactive)
AAGTCACA | 0.0474 (inactive)
TGAACACA | 0.309 (inactive)
AAAACAAC | 0.214 (inactive)
AGACATAA | 0.217 (inactive)
GCGTGTTA | 0.284 (inactive)
ACATACAT | 0.427 (active)
GCACAATA | 0.0168 (inactive)
AGCATGTA | ≥ 0.413 (active)
CGTAGACA | 0.122 (inactive)
AAGTACAT | 0.402 (active)
CTATTGAA | 0.0499 (inactive)
ATCTGTGC | 0.0661 (inactive)
CCCTTGTC | 0.177 (inactive)

Sequence | PBM E-score
GAATGACA | 0.259 (inactive)
ACACCGTC | 0.0118 (inactive)
GTACACAC | 0.331 (active)
CTCGTGAC | -0.0131 (inactive)
ACGTAACA | 0.263 (inactive)
CGTAAATC | -0.00723 (inactive)
ACGTAACG | 0.0522 (inactive)
GAAACTGC | -0.184 (inactive)
CGTACTAG | 0.107 (inactive)
GCTGTACC | 0.0813 (inactive)
GTATGTGA | 0.193 (inactive)
ACCCCTCA | -0.091 (inactive)
TAACATGA | 0.424 (active)
CAACATTC | 0.0579 (inactive)
CCTTGCTA | 0.0673 (inactive)
GGGCTTAC | -0.119 (inactive)
GCATGGCA | -0.0563 (inactive)
CGGGACAA | 0.0647 (inactive)
CTCATCTC | -0.158 (inactive)
ACCATATG | 0.145 (inactive)
GCTACATA | 0.248 (inactive)
AGCGAGCT | -0.108 (inactive)
ACTGTAAA | 0.154 (inactive)
ACTCAAGA | -0.0159 (inactive)

Sequence | PBM E-score
AAACATCG | 0.217 (inactive)
TATTGTAA | 0.275 (inactive)
AGTTACAA | 0.295 (inactive)
GTCGTACA | 0.352 (active)
CCATATTA | 0.105 (inactive)
AGTAAACA | 0.235 (inactive)
CATGTCCC | 0.33 (active)
CCATATAA | 0.0843 (inactive)
AATACATA | 0.362 (active)
GCAACTAC | 0.0804 (inactive)
ATTATGTC | 0.227 (inactive)
GTGAAGGA | -0.0495 (inactive)
TAACGCTA | -0.0254 (inactive)
AACGATGT | 0.35 (active)
GTGACACA | 0.245 (inactive)
AGGTAACC | -0.0119 (inactive)
CATGTCTC | 0.314 (active)
GTTTGTCA | 0.187 (inactive)
AACAATGT | 0.345 (active)
ATTGTTAC | 0.307 (inactive)
GTATGACA | 0.312 (active)
GACATATA | 0.305 (inactive)
AGACATGC | 0.303 (inactive)
ATACTACC | 0.0922 (inactive)

Sequence | PBM E-score
ATGTCGCC | 0.208 (inactive)
CTGATGTC | 0.212 (inactive)
AAGTCGTG | 0.0196 (inactive)
TACAAGCA | ≥ 0.384 (active)
TCATGTCA | 0.391 (active)
CAACACAA | 0.241 (inactive)
CGCAGGTA | -0.0146 (inactive)
GCATTACA | 0.267 (inactive)
CATGCTGG | 0.0451 (inactive)
TACAACAA | 0.387 (active)
AGCACATA | 0.0614 (inactive)
ATAGTCGG | -0.0656 (inactive)
ACATGATG | 0.351 (active)
AATGACAT | 0.298 (inactive)
GATGACAA | 0.308 (inactive)
GGGCTTTA | -0.186 (inactive)
CAAACATA | 0.292 (inactive)
ATCATGGA | 0.00242 (inactive)
CTGTTAAA | 0.108 (inactive)
CTGTTTAA | 0.111 (inactive)
CGCTTCAA | -0.0124 (inactive)
CTTATTGA | 0.0828 (inactive)
CGTCTTGA | -0.0138 (inactive)
AACGAATG | 0.00089 (inactive)

Sequence | PBM E-score
TGGACACA | 0.199 (inactive)
AAGTAATA | 0.134 (inactive)
CTATGTAC | 0.381 (active)
GGTGTTTA | 0.124 (inactive)
CATTTCAA | 0.154 (inactive)
AATAACAC | 0.284 (inactive)
CGTACACC | 0.205 (inactive)
GAGATGGA | -0.0584 (inactive)
CATCTAAG | -0.0746 (inactive)
ATGTGTTA | ≥ 0.323 (active)
GGACAACA | 0.336 (active)
GGTACAAA | 0.256 (inactive)
AAATGTTC | 0.247 (inactive)
ATTAGAGG | -0.11 (inactive)
GTGTTTTA | 0.213 (inactive)
CCGTGTAC | 0.411 (active)
ATAGTTCC | -0.029 (inactive)
AGATGTAC | 0.299 (inactive)
CGCGTAGC | -0.153 (inactive)
CTCACCCC | -0.125 (inactive)
AAAGGTAC | 0.12 (inactive)
ACATACAA | 0.386 (active)
AAAATACT | 0.04 (inactive)
AGACCCAA | -0.131 (inactive)

Sequence | PBM E-score
ATGTCAGA | 0.336 (active)
GCACTACA | 0.176 (inactive)
CTGTTGAC | 0.137 (inactive)
ATTAGTTC | 0.154 (inactive)
CTACAAGA | 0.263 (inactive)
ATATATGG | 0.127 (inactive)
AACATATA | 0.323 (active)
ATTGTACA | 0.417 (active)
CCATGAAA | 0.00449 (inactive)
ATATGTTC | 0.347 (active)
CTGTCAGA | 0.0887 (inactive)
CTTATACA | 0.11 (inactive)
CGAGGTCA | -0.0898 (inactive)
AATTGTAT | 0.228 (inactive)
TAACACCA | 0.247 (inactive)
ATTGTTTA | 0.186 (inactive)
GATACACA | 0.241 (inactive)
ATGTCGAC | 0.326 (active)
AATTAAAA | 0.0931 (inactive)
ATGTACAT | ≥ 0.469 (active)
CTATACAC | 0.0914 (inactive)
AAAGTTTG | 0.0257 (inactive)
CTGTACAA | 0.335 (active)
AGTAACAC | 0.24 (inactive)

Sequence | PBM E-score
CGTACAAC | 0.31 (active)
CCCGTGTC | 0.145 (inactive)
TCTATCCA | -0.0275 (inactive)
AAGTAAAG | -0.0403 (inactive)
CCTGAGCG | -0.215 (inactive)
ACAACACC | 0.301 (inactive)
CGTAATGA | 0.094 (inactive)
TACATTCA | 0.232 (inactive)
AAGTTGAC | 0.0758 (inactive)
CATCTGGG | -0.0619 (inactive)
CAAAGTTC | -0.0431 (inactive)
GTGTCATA | 0.292 (inactive)
GCTACACA | 0.185 (inactive)
CGACAACG | 0.168 (inactive)
GCGATACA | 0.217 (inactive)
AATGTAGC | 0.0881 (inactive)
GGTGTAAC | 0.205 (inactive)
ACATCACA | 0.334 (active)
CGCATGAC | -0.0417 (inactive)
CATATGTA | 0.334 (active)
GCGCTGCC | -0.257 (inactive)
GAGAACGC | -0.0756 (inactive)
AGTACGTG | 0.0988 (inactive)
CGAGTGAA | -0.00479 (inactive)

Sequence | PBM E-score
AACAAGGT | 0.293 (inactive)
ATGTTAAT | 0.352 (active)
CAATGTAC | 0.287 (inactive)
ATTGTTAA | 0.21 (inactive)
AGAGTGCG | -0.148 (inactive)
CAAACATG | 0.391 (active)
CTGTTCAC | 0.147 (inactive)
ATGTCAAA | 0.359 (active)
GGTATTGA | 0.058 (inactive)
AACACATT | 0.264 (inactive)
ACTTTACC | 0.122 (inactive)
GCTTGTCC | 0.305 (inactive)
ATGTTGAG | 0.132 (inactive)
CTGACAGC | -0.0248 (inactive)
TGCGACAA | 0.148 (inactive)
AGATCGGA | 0.0416 (inactive)
CCTGTTTC | 0.17 (inactive)
CCCATGCA | -0.119 (inactive)
